These are literature values, as cited in PubChem BioAssay AID977610.

As a reminder, the Ki is the equilibrium dissociation constant of an inhibitor or competing ligand from its target.

Out of some 3,600 compounds screened, about 3,600 (100%) were called active. No cut-off is given here; in the data, nearly all actives have Ki up to about 18000 µM. So high a share suggests a set chosen from earlier hits. Some of the results follow. Where a SMILES comes first, the peptide text is derived from it. Non-standard residues stand in square brackets, D forms with d. Square brackets hold non-standard residues; d marks the D form. Residues, ends and D or L forms follow the SMILES beside them. Peptide text beside a SMILES is read from it. [ ]: non-standard residue; d: D form. Orn(CH(NH2)2) = NC(N)NCCC[C@H](N)C(=O)O; Ahx = NCCCCCC(=O)O

The nature of this series: PubChem AID 977610. The note with it: PDB protein-ligand complexes, literature Ki.

Regarding `CC(C)C[C@H](NC(=O)[C@H](CC(C)C)NC(=O)[C@H](Cc1cnc[nH]1)NC(=O)[C@H](CCCNC(N)N)NC(=O)[C@H](CC(C)C)NC(=O)[C@H](CC(C)C)NC(=O)[C@H](CC(C)C)NC(=O)[C@@H]1CCCN1C(=O)[C@H](Cc1cnc[nH]1)NC(=O)[C@@H](N)CCCNC(N)N)C(=O)N[C@@H](CCC(N)=O)C(=O)N[C@@H](CC(N)=O)C(=O)O` (H-[Orn(CH(NH2)2)]HPLLL[Orn(CH(NH2)2)]HLLQN-OH), the Ki (protein: Estrogen receptor beta, PDB entry 4j24) was 0.05 µM (active).
For the compound `CC(C)C[C@H](NC(=O)[C@H](CS)NC(=O)[C@@H]1CCCN1C(=O)[C@@H](NC(=O)[C@@H]1CCCN1C(=O)[C@@H]1CCCN1C(=O)[C@H](CS)NC(=O)[C@H](Cc1ccc(O)cc1)NC(=O)[C@H](CC(N)=O)NC(=O)[C@@H](NC(=O)[C@H](CCC(N)=O)NC(=O)[C@H](CS)NC(=O)CN)C(C)C)C(C)C)C(N)=O` (H-GCQVNYCPPVPCL-NH2), where the note is “protein: urokinase-type plasminogen activator (uPA), PDB entry 4mny”, the inhibition constant (Ki) is 1.96 µM (active).
As to `O=C(NCC1(C2NC(c3ccccc3)=CS2)CCOCC1)c1cccc(-c2noc(C(F)(F)F)n2)c1` (centres undefined), the Ki (protein: HISTONE DEACETYLASE 7, PDB entry 3znr) was 0.036 µM (active).
For `O=C(O)c1ccccc1C(=O)O`, the Ki (protein: Nicotinate-nucleotide pyrophosphorylase [carboxylating], PDB entry 4kww) is 2.8 µM (active).
As to `O=C(O)c1ccccc1Nc1cccc(Nc2ccccc2C(=O)O)c1C(=O)O`, for the setting “protein: Anthranilate phosphoribosyltransferase, PDB entry 4m0r”, the Ki was 6.2 µM (active).
Take `O=C(O)c1ccccc1Nc1ccccc1C(=O)O`: the Ki (protein: Anthranilate phosphoribosyltransferase, PDB entry 4ij1) was 4 µM (active).
Consider `Cc1ccc(Nc2ccccc2C(=O)O)c(C(=O)O)c1`, for which, under “protein: Anthranilate phosphoribosyltransferase, PDB entry 4gkm”, the inhibition constant (Ki) was 6.8 µM (active).
In the case of `NC(=O)SCC(=O)Nc1ccccc1C(=O)O`, the Ki (protein: Human cathepsin K mutant C25S, PDB entry 4leg) is 28 µM (active).
Consider `Cc1ccc(C(=O)O)c(Nc2c(C)cccc2C(=O)O)c1`, for which the Ki (protein: anthranilate phosphoribosyltransferase (AnPRT; trpD), PDB entry 4giu) is 4.7 µM (active).
With `Nc1ccn([C@@H]2O[C@H](CO[P+](O)(O)O)[C@@H](O)[C@H]2O)c(=O)n1`, the Ki (protein: Bos taurus ribonuclease A, PDB entry 1rnm) is 844 µM (active).
Turning to `Nc1ccn([C@@H]2O[C@H](CO)[C@@H](O[P+](O)(O)O)[C@H]2O)c(=O)n1`, the Ki (protein: Bos taurus ribonuclease A, PDB entry 1rpf) was 103 µM (active).
With `Nc1ccn([C@@H]2O[C@H](CO)[C@@H](O)[C@H]2O[P+](O)(O)O)c(=O)n1`, where the note is “protein: Bos taurus ribonuclease A, PDB entry 1jvu”, the inhibition constant Ki was 7 µM (active).
Consider `Cc1cc(C)c(/C=N/NC(=O)[C@@H](N)Cc2c[nH]c3ccccc23)c(C)c1`, for which, where the note is “protein: Endothiapepsin, PDB entry 4kup”, the Ki is 6 µM (active).
As for `Cc1nn(C)c(C)c1Cc1nnc(-c2sc3ccccc3c2OC2CCNCC2)o1`, the inhibition constant (Ki) (protein: Plasmodium vivax N-myristoyltransferase, PDB entry 2yne) was 0.0027 µM (active).
As for `CC[C@H](C)[C@H](NC(=O)[C@H](CO)NC(=O)[C@@H](NC(=O)[C@@H]1CCCN1C(=O)[C@H](Cc1c[nH]c2ccccc12)NC(=O)[C@H](CCCNC(N)N)NC(=O)[C@@H](N)CO)[C@@H](C)O)C(=O)N[C@@H](CC(C)C)C(=O)O` (H-S[Orn(CH(NH2)2)]WPTSIL-OH), the Ki (protein: Tax1-binding protein 3, PDB entry 4e3b) is 0.9 µM (active).
As for H-SRWPTTRL-OH, the Ki (protein: CFTR Associated Ligand (CAL) PDZ domain, PDB entry 4k76) is 4.5 µM (active).
With `CC[C@H](C)[C@H](NC(=O)[C@H](CO)NC(=O)[C@@H](NC(=O)[C@@H]1CCCN1C(=O)[C@H](Cc1c[nH]c2ccccc12)NC(=O)[C@@H](N)CCCNC(N)N)[C@@H](C)O)C(=O)N[C@@H](CC(C)C)C(=O)O` (H-[Orn(CH(NH2)2)]WPTSIL-OH), the inhibitory constant (Ki) (protein: Golgi-associated PDZ and coiled-coil motif-containing protein, PDB entry 4e35) is 24 µM (active).
As to `CC[C@H](C)[C@H](NC(=O)[C@@H]1CCCN1C(=O)[C@H](CC(=O)O)NC(=O)[C@H](CC(C)C)NC(=O)[C@H](C)NC(=O)[C@@H](N)Cc1c[nH]c2ccccc12)C(=O)N[C@@H](C)C(=O)NCC(=O)N[C@@H](CCCCN)C(=O)N[C@@H](Cc1c[nH]c2ccccc12)C(=O)N[C@@H](CO)C(=O)N[C@@H](CCCNC(N)N)C(=O)O` (H-WALDPIAGKWS[Orn(CH(NH2)2)]-OH), the inhibitory constant (Ki) (protein: Acyl-[acyl-carrier-protein]--UDP-N-acetylglucosamine O-acyltransferase, PDB entry 2aq9) is 0.05 µM (active).
Regarding `CC[C@H](C)[C@H](NC(=O)[C@H](CCCNC(N)N)NC(=O)CNC(=O)[C@@H](NC(=O)[C@@H](NC(=O)[C@@H](NC(=O)[C@@H](NC(=O)[C@H](CO)NC(=O)CN)C(C)C)C(C)C)[C@@H](C)CC)C(C)C)C(=O)N[C@H](C(=O)N[C@@H](CC(C)C)C(=O)N[C@@H](CO)C(=O)O)[C@@H](C)CC` (H-GSVVIVG[Orn(CH(NH2)2)]IILS-OH), the Ki (protein: HCV NS3 protease, PDB entry 1dxp) was 0.027 µM (active).
As for `CSCC[C@H](NC(C)=O)C(=O)N[C@@H](Cc1c[nH]c2ccccc12)C(=O)N[C@@H](CC(=O)O)C(=O)N[C@@H](Cc1ccccc1)C(=O)N[C@@H](CC(=O)O)C(=O)N[C@@H](CC(=O)O)C(=O)NCCCCCC(=O)N[C@@H](CCSC)C(=O)N1CCC[C@H]1C(=O)N1CCC[C@H]1C(=O)N[C@@H](C)C(=O)N[C@@H](CC(=O)O)C(=O)N[C@@H](CCC(=O)O)C(=O)N[C@@H](CC(=O)O)C(=O)N[C@@H](Cc1ccc(O)cc1)C(=O)N[C@@H](CO)C(=O)N1CCC[C@H]1C(N)=O` (Ac-MWDFDD[Ahx]MPPADEDYSP-NH2), the inhibition constant (Ki) (protein: interleukin-8(IL-8), PDB entry 1ilq) was 13 µM (active).
For H-GGGGGGAVPGSWPW-OH, the Ki (protein: Chymotrypsinogen A, PDB entry 1oxg) is 2.7e-05 µM (active).
Regarding `CCC(CC)O[C@@H]1CC(C(=O)O)=C[C@H](n2cc([C@H](O)CC)nn2)[C@H]1NC(C)=O`, the inhibition constant Ki (protein: Neuraminidase, PDB entry 4ks4) is 0.072 µM (active).
On to `CCC(CC)O[C@@H]1CC(C(=O)O)=C[C@H](n2cc(CCCO)nn2)[C@H]1NC(C)=O`, for which, where the note is “protein: Neuraminidase, PDB entry 4ks3”, the inhibition constant Ki was 0.43 µM (active).
As for `CCC(CC)O[C@@H]1CC(C(=O)O)=C[C@H](n2cc(C(C)(C)O)nn2)[C@H]1NC(C)=O`, the Ki (protein: Neuraminidase, PDB entry 4ks5) was 0.13 µM (active).
As for `CCn1c(O)cc(=O)n(CC)c1=S`, the inhibition constant Ki (protein: AmpC beta-lactamase, PDB entry 4kz8) is 1600 µM (active).
With `O=C(O)c1ccc(CCNS(=O)(=O)c2ccsc2C(=O)O)cc1`, the Ki (protein: AmpC beta-lactamase from E. coli, PDB entry 4jxv) was 31 µM (active).
`O=C(O)C(=O)CO`: for the setting “PDB entry 4mfe”, the inhibitory constant (Ki) was 5400 µM (active).
In the case of `NCCCC[C@H](NC(=O)[C@H](CCCN=C(N)N)NC(=O)[C@H](CC(N)=O)NC(=O)[C@H](CCC(=O)O)NC(=O)[C@H](CS)NC(=O)CNC(=O)[C@H](CCCN=C(N)N)NC(=O)[C@H](CC(=O)O)NC(=O)[C@H](Cc1c[nH]c2ccccc12)NC(=O)[C@H](CS)NC(=O)[C@@H](N)CCC(N)=O)C(=O)N[C@@H](CS)C(=O)N[C@@H](CC(N)=O)C(N)=O` (H-QCWDRGCENRKCN-NH2), the Ki (protein: urokinase-type plasminogen activator (uPA), PDB entry 4mnw) was 1.72 µM (active).
In the case of `CC(C)C[C@H](N)C(=O)N[C@@H](CS)C(=O)N[C@@H](CO)C(=O)N[C@@H](CC(=O)O)C(=O)N[C@@H](CCCN=C(N)N)C(=O)NCC(=O)N[C@@H](CS)C(=O)N[C@@H](CCC(=O)O)C(=O)N[C@@H](CC(N)=O)C(=O)N[C@@H](CCCN=C(N)N)C(=O)N[C@@H](Cc1c[nH]c2ccccc12)C(=O)N[C@@H](CS)C(=O)N[C@@H](CCCCN)C(N)=O` (H-LCSDRGCENRWCK-NH2), the Ki (protein: urokinase-type plasminogen activator (uPA), PDB entry 4mnx) is 17.7 µM (active).
